Data published in ChEMBL document CHEMBL3433997, “St. Jude Leishmania screening dataset” (2016).

Tests used:
Format in all cases: functional
[1] = target: Solute carrier family 2, facilitated glucose transporter member 1 (Homo sapiens) (UniProt P11166); experiment: ST_JUDE_LEISH: Cytotoxicity at 2uM final concentration against transgenic Leishmania Mexicana promastigotes LmGLUT1 that are glucose transport deficient and complemented with the human glucose transporter GLUT1. Activity is measured by DNA content using SYBR green in vitro
Chain of Solute carrier family 2, facilitated glucose transporter member 1 (Homo sapiens) (P11166 whole entry): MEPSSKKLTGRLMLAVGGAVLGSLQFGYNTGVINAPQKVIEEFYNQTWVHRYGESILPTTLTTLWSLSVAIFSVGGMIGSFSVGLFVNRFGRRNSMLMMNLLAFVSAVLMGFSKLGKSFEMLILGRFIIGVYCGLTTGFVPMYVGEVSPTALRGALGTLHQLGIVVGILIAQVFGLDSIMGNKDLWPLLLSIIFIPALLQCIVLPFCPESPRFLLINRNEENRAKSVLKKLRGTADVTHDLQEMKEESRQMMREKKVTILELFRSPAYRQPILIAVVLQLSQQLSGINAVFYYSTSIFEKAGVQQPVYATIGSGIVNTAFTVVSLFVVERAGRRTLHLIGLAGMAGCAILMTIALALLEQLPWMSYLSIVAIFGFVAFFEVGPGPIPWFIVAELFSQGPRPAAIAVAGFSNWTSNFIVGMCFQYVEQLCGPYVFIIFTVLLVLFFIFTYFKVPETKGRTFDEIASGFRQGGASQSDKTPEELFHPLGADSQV

[2] = target: Hexose transporter 1 (Plasmodium falciparum) (UniProt O97467); experiment: ST_JUDE_LEISH: Cytotoxicity at 2uM final concentration against transgenic Leishmania Mexicana promastigotes LmPfHT that are glucose transport deficient and complemented with the Plasmodium falciparum hexose transporter. Activity is measured by DNA content using SYBR green in vitro
[3] = target: Glucose transporter (Leishmania mexicana) (UniProt O61059); experiment: ST_JUDE_LEISH: Cytotoxicity at 2uM final concentration against transgenic Leishmania Mexicana promastigotes LmGT2 that are glucose transport deficient and complemented with the L. Mexicana glucose transporter 2. Activity is measured by DNA content using SYBR green in vitro

O=C(/C=C/c1ccc(Cl)c(Cl)c1)N1CCC(CCN2CCC(c3c[nH]c4ccccc34)CC2)CC1
inhibition [1]: -0.41% | inhibition [2]: 0.94% | inhibition [3]: 0.41%

Cc1ccc(-c2nnc(Nc3ccc(CC(N)=O)cc3)c3ccccc23)cc1S(=O)(=O)NCC1CCCO1 (stereo unspecified)
inhibition [1]: 6.25% | inhibition [2]: 7.99% | inhibition [3]: 2.36%

O=C(NCC1CC1)C1CCN(C(c2ccccc2)c2ccc(Cl)c(Cl)c2)CC1 (stereo unspecified)
inhibition [1]: -0.49% | inhibition [2]: 1.49% | inhibition [3]: 0.06%

CN(CCCN(C)c1cc(NC(=O)c2ccc(F)cc2)ccn1)Cc1cccc(F)c1
inhibition [1]: 5% | inhibition [2]: 5.98% | inhibition [3]: 4.86%

COc1ccc2c(c1C1CCN(CCCCNC(=O)c3ccc(-c4ccc(Cl)cn4)cc3)CC1)CCCC2
inhibition [1]: 2.21% | inhibition [2]: 2.74% | inhibition [3]: 3.95%

CN1CCN(CCCCNc2c3ccccc3nc3ccccc23)CC1
inhibition [1]: 23% | inhibition [2]: 11.7% | inhibition [3]: 14.6%

CCc1ccc(CNCC(CCNc2cc(=O)c3ccccc3[nH]2)NCc2cc(Br)cc(Br)c2)o1 (stereo unspecified)
inhibition [1]: -1.12% | inhibition [2]: 1.71% | inhibition [3]: -0.33%

COCCNCc1ncsc1-c1ccc2c(Nc3ccc(Oc4ccccc4)cc3)ccnc2c1
inhibition [1]: 0.02% | inhibition [2]: 1.15% | inhibition [3]: 2.26%

O=C(c1ccccc1)N1CCC[C@](CCCN2CCN(c3ccccc3O)CC2)(c2ccc(Cl)c(Cl)c2)C1
inhibition [1]: 5.1% | inhibition [2]: 4.13% | inhibition [3]: 5.99%

c1ccc(CCNCc2ccc(-c3ccc(CNC4CCN(Cc5ccccc5)CC4)cc3)nc2)cc1
inhibition [1]: 5.76% | inhibition [2]: 11.9% | inhibition [3]: 4.15%

COc1ccc2c(=NN=Cc3ccc(OC)c4ccccc34)cc(C)[nH]c2c1
inhibition [1]: 0.09% | inhibition [2]: 1.71% | inhibition [3]: 1.11%

CCCc1nc2c(N3CCCN(C(=O)NC4CCCCC4)CC3)cccc2n1Cc1ccccn1
inhibition [1]: -2% | inhibition [2]: -1.61% | inhibition [3]: -1.29%

COc1cc2nc(N3CCC(CNC(=O)c4ccc(-c5ccc(C#N)cc5C)cc4)CC3)nc(N)c2cc1OC
inhibition [1]: 1.67% | inhibition [2]: 1.27% | inhibition [3]: 0.49%

O=C(Cc1cn(-c2ccccc2)nc1-c1ccc(Cl)cc1)Nc1nccs1
inhibition [1]: 7.92% | inhibition [2]: 8.35% | inhibition [3]: 7.98%

CN(C)S(=O)(=O)n1ncc2c3c(N)nc(N)nc3ccc21
inhibition [1]: 0.68% | inhibition [2]: 1.22% | inhibition [3]: 0.96%

CN(C)Cc1cccc(-c2ccc(NC(=O)c3ccc4c(=O)n(Cc5ccoc5)cnc4c3)cc2)c1
inhibition [1]: 63.7% | inhibition [2]: 54.6% | inhibition [3]: 24.1%

O=C(Nc1cccc(-c2cccc(-c3nc4ccccc4[nH]3)c2)c1)Nc1ccc2c(c1)OCO2
inhibition [1]: 4.3% | inhibition [2]: 4.48% | inhibition [3]: 1.05%

O=C1C(c2ccccc2)=C(Nc2cccc([N+](=O)[O-])c2)c2ccccc21
inhibition [1]: 4.58% | inhibition [2]: 3.72% | inhibition [3]: 9.44%

N=C(N)NC(=O)Nc1cc(Cl)c(Cl)c(Br)c1
inhibition [1]: 6.7% | inhibition [2]: 5.82% | inhibition [3]: 2.08%

COc1cc(Cc2cnc(N)nc2N)cc(OCCCCC2NC(=O)NC2=O)c1OC (stereo unspecified)
inhibition [1]: 14.8% | inhibition [2]: 14.5% | inhibition [3]: 11.6%

CCCC(C(CC1CCC(C)CC1)C(=O)NC(CCCNc1ncccn1)C(=O)Nc1nccs1)N(O)C=O (stereo unspecified)
inhibition [1]: 3.88% | inhibition [2]: 3.89% | inhibition [3]: 5.63%

COc1cccc(OC2CCN(C(=O)c3ccc(-c4ccc(N5CCCC5=O)cc4C)cc3)CC2)c1
inhibition [1]: 1.4% | inhibition [2]: 0.88% | inhibition [3]: 3.06%

Fc1ccc2[nH]c(-c3ccc(-c4ccc(CNCc5ccccc5)cc4)cc3)nc2c1
inhibition [1]: 12.6% | inhibition [2]: 8.67% | inhibition [3]: 6.7%

CS(=O)(=O)CCNCc1cccc(-c2cc3c(Nc4ccc(OCc5cccc(F)c5)c(Cl)c4)ncnc3s2)c1
inhibition [1]: -0.25% | inhibition [2]: -0.11% | inhibition [3]: -2.47%

O=C(/C=C/c1ccc(Cl)c(Cl)c1)NCCCCCCN1CCN(C(=O)Nc2ccc(Cl)c(C(F)(F)F)c2)CC1
inhibition [1]: 4.18% | inhibition [2]: 4.06% | inhibition [3]: -1.95%

Cc1ccc(NC(=O)c2ccc(N3CCC(c4ccccc4C)CC3)nc2)cc1
inhibition [1]: 11.9% | inhibition [2]: 9.58% | inhibition [3]: 8.1%

CC(C)N1CCC(N(Cc2ccc(-c3ccc(C(F)(F)F)cc3)cc2)C(=O)Cn2c(CCc3cccc(F)c3F)cc(=O)c3c2CCC3)CC1
inhibition [1]: 3.12% | inhibition [2]: 4.34% | inhibition [3]: 5.2%

O=C(NCCCN1CCOCC1)c1cccc(Nc2nccc(Nc3ccc(Oc4ccccc4)cc3)n2)c1
inhibition [1]: 2.39% | inhibition [2]: -0.18% | inhibition [3]: -0.86%

Cc1cccc2nc(-c3ccc(-c4cccc(CNCCCNS(C)(=O)=O)c4)s3)[nH]c12
inhibition [1]: 0.75% | inhibition [2]: 2.35% | inhibition [3]: -2.06%

Cc1cccc2nc(-c3ccc(-c4ccc(CN5CCCCC5)cc4)cc3)[nH]c12
inhibition [1]: 19.2% | inhibition [2]: 18.6% | inhibition [3]: 10.2%

COc1nc2c(CCN3CC[C@H](NCc4ccc5c(c4)NC(=O)CO5)[C@H](O)C3)c(Cl)cnc2cc1F
inhibition [1]: 6.64% | inhibition [2]: 7.74% | inhibition [3]: 4.24%

O=C(/C=C/c1ccc(Cl)c(Cl)c1)NCCCCCN1CCCC(C(=O)Nc2ccc(F)c(Cl)c2)C1 (stereo unspecified)
inhibition [1]: 3.02% | inhibition [2]: 5.25% | inhibition [3]: 4.87%
